Test systems include HCT-15 colon; HT29 colon; SNB-75 CNS; SNB-19 CNS; PC-3 prostate; SK-MEL-5 melanoma; UACC-62 melanoma; LOX IMVI melanoma; SK-MEL-28 melanoma; SK-MEL-2 melanoma; EKVX NSCLC; SN12C renal; UO-31 renal; TK-10 renal; ACHN renal; CAKI-1 renal; A498 renal; CCRF-CEM leukemia; MOLT-4 leukemia; U251 CNS.
What all share (experiment): NCI-60 one-dose screen, 48 h (100 = growth as untreated, 0 = no growth, -100 = all killed)
Holding throughout (conditions): 10 µM unless noted

Compounds without any hit were thinned out: in the full panel of roughly 83,000, 20% have a hit.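 48-hour exposure, single concentration, 96-well plates; percent growth endpoint where 0 means no net growth. Active: below 10.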 Values without a mark were called inactive. Calls of active or inactive are those of the source.

`O=C1C(Cl)=C(Cl)C(=O)c2c1nc1n2CCCC1`: the growth in the experiment on HCT-15 colon was 103%; in the experiment on HT29 colon, 99.7%; in the experiment with SNB-75 CNS, 126%; in the experiment with SNB-19 CNS, 96.4%; with PC-3 prostate it was 88.5%; in the experiment on SK-MEL-5 melanoma it was 98.8%. The growth in the experiment on UACC-62 melanoma is 93.7%; in the experiment with LOX IMVI melanoma, 85.8%; with SK-MEL-28 melanoma it was 113%; in the experiment on SK-MEL-2 melanoma it was 88.1%; with EKVX NSCLC it was 95.9%; in the experiment with SN12C renal, 96.5%. Also, the growth in the experiment with UO-31 renal was 88.8%; in the experiment with TK-10 renal it was 60%; in the experiment with ACHN renal it was -8.54% (active); with CAKI-1 renal it was 100%; in the experiment with A498 renal, 76.2%; in the experiment on CCRF-CEM leukemia, 11.7%. In addition, the growth in the experiment on MOLT-4 leukemia was 9.16% (active).
In the case of `O=C1NC(=O)C(CC(=O)n2c(-c3ccccc3)nc3ccccc32)C(=O)N1`, the growth with HCT-15 colon was 100%; in the experiment with HT29 colon, 111%; in the experiment on SNB-75 CNS it was 71.1%; in the experiment on SNB-19 CNS, 89.6%; in the experiment on PC-3 prostate it was 100%; in the experiment on SK-MEL-5 melanoma, 101%. Besides, the growth with UACC-62 melanoma was 94.3%; with LOX IMVI melanoma, 97.2%; with SK-MEL-28 melanoma it was 108%; in the experiment with SK-MEL-2 melanoma, 101%; in the experiment with EKVX NSCLC, 93.6%; in the experiment with SN12C renal, 99.5%. The growth with UO-31 renal is 79.6%; with TK-10 renal, 116%; in the experiment on ACHN renal it was 101%; in the experiment on CAKI-1 renal it was 90.5%; in the experiment on A498 renal, 63.6%; in the experiment on CCRF-CEM leukemia, 104%. Further, the growth in the experiment with MOLT-4 leukemia is 108%.
As to `COC(=O)[C@H](C(C)C)n1c(=O)c2cc(OC)c(OC)cc2c2cnc3[nH]ccc3c21`, the growth was 41.3% in the experiment with HCT-15 colon; 45.5% in the experiment with HT29 colon; 13.2% in the experiment on SNB-75 CNS; 77.7% in the experiment with SNB-19 CNS; 29.2% in the experiment on PC-3 prostate; 58.8% with SK-MEL-5 melanoma. The growth in the experiment on UACC-62 melanoma is 22.3%; in the experiment on LOX IMVI melanoma, 28.2%; in the experiment with SK-MEL-28 melanoma, 62.2%; in the experiment on SK-MEL-2 melanoma, 89.7%; in the experiment on EKVX NSCLC, 47.5%; in the experiment on SN12C renal, 43.5%. Further, the growth is 22% in the experiment on UO-31 renal; 51.1% with TK-10 renal; 34% in the experiment on ACHN renal; 30.5% in the experiment on CAKI-1 renal; -40.3% (active) in the experiment on A498 renal; 39% in the experiment on CCRF-CEM leukemia. Moreover, the growth in the experiment on MOLT-4 leukemia is 1.15% (active).
In the case of `COc1ccc(C(=O)c2sc3nc4c(c(C(F)(F)F)c3c2N)CN(C(C)=O)CC4)cc1OC`, the growth in the experiment with HCT-15 colon is 84.7%; in the experiment with HT29 colon, 95%; with SNB-75 CNS, 74.6%; in the experiment with SNB-19 CNS, 95.8%; in the experiment on U251 CNS it was 78.3%; in the experiment with SK-MEL-5 melanoma, 77.6%. Moreover, the growth is 83.6% in the experiment with UACC-62 melanoma; 78.4% in the experiment with LOX IMVI melanoma; 93.4% in the experiment with SK-MEL-28 melanoma; 93.7% in the experiment with SN12C renal; 46.3% in the experiment on UO-31 renal; 86% with TK-10 renal. Moreover, the growth was 79.1% with ACHN renal; 80% in the experiment with CAKI-1 renal; 58.1% with A498 renal; 82.6% with CCRF-CEM leukemia; 79.2% in the experiment on MOLT-4 leukemia.
For the molecule `CCOc1ccc(Nc2nc(-c3c(C)nc4ncccn34)cs2)cc1`, the growth in the experiment on HCT-15 colon is 15.4%; in the experiment with HT29 colon, 4.76% (active); with SNB-75 CNS, 22.9%; with SNB-19 CNS, 33.4%; in the experiment on U251 CNS it was 4.82% (active); in the experiment on SK-MEL-5 melanoma, -11.6% (active). Further, the growth was 10.6% in the experiment with UACC-62 melanoma; 23.1% in the experiment with LOX IMVI melanoma; 39% in the experiment with SK-MEL-28 melanoma; 14.3% with SN12C renal; 33.9% in the experiment on UO-31 renal; 54.1% with TK-10 renal. The growth in the experiment with ACHN renal is 20.5%; with CAKI-1 renal, 34.1%; with A498 renal, -17.2% (active); with CCRF-CEM leukemia, -4.93% (active); in the experiment on MOLT-4 leukemia, 8.54% (active).
On to `COc1ccc(C2CC(=O)Nc3c2c(C)nn3-c2nc3ccccc3[nH]2)cc1` (stereo not given), for which the growth in the experiment with HCT-15 colon is 99.6%; in the experiment on HT29 colon, 103%; with SNB-75 CNS it was 103%; with SNB-19 CNS, 113%; in the experiment on U251 CNS, 103%; in the experiment on PC-3 prostate, 38.7%. Moreover, the growth in the experiment on SK-MEL-5 melanoma is 95.5%; in the experiment with UACC-62 melanoma it was 104%; in the experiment with SK-MEL-28 melanoma, 105%; with SK-MEL-2 melanoma, 100%; in the experiment on SN12C renal it was 103%; in the experiment on TK-10 renal, 116%. The growth was 99.1% in the experiment on ACHN renal; 101% in the experiment on CAKI-1 renal; 41.6% in the experiment with A498 renal; 10.1% with CCRF-CEM leukemia; -44.6% (active) in the experiment with MOLT-4 leukemia.
For the molecule `CC(C)CC(CC1=CCC2CC1C2(C)C)C1=C(O)C(C)(C)C(=O)C(C)(C)C1=O` (stereo not given), the growth is 13.5% in the experiment with HCT-15 colon; 1.62% (active) in the experiment with HT29 colon; 19.7% with SNB-75 CNS; 16% in the experiment with SNB-19 CNS; 5.09% (active) with PC-3 prostate; -31.2% (active) in the experiment on SK-MEL-5 melanoma. The growth in the experiment with UACC-62 melanoma was 9.64% (active); in the experiment on LOX IMVI melanoma, 6% (active); in the experiment with SK-MEL-28 melanoma it was 28.8%; with SK-MEL-2 melanoma, -18.2% (active); in the experiment with EKVX NSCLC it was 20%; in the experiment with SN12C renal, 3.56% (active). Further, the growth is 8.44% (active) in the experiment with UO-31 renal; 15.6% with TK-10 renal; 3.98% (active) with ACHN renal; 6.44% (active) with CAKI-1 renal; -17.9% (active) in the experiment on A498 renal; 1.78% (active) with CCRF-CEM leukemia. Further, the growth in the experiment on MOLT-4 leukemia is -24% (active).
With `COc1cc(-c2c3sc(=O)[nH]c3nc3c2c(=O)[nH]n3C(C)C)cc2c1OCO2`, the growth is 101% in the experiment with HCT-15 colon; 103% in the experiment with HT29 colon; 85.2% with SNB-75 CNS; 107% in the experiment with SNB-19 CNS; 103% with U251 CNS; 117% with PC-3 prostate. The growth in the experiment with SK-MEL-5 melanoma is 96.9%; in the experiment with UACC-62 melanoma, 105%; in the experiment on SK-MEL-28 melanoma, 99.2%; with SK-MEL-2 melanoma it was 101%; in the experiment on SN12C renal, 99.4%; in the experiment on UO-31 renal, 96.8%. The growth is 114% in the experiment on TK-10 renal; 95.8% in the experiment with ACHN renal; 88.8% in the experiment with CAKI-1 renal; 67.1% with A498 renal; 125% in the experiment with CCRF-CEM leukemia; 104% in the experiment on MOLT-4 leukemia.

For the origin of these results see PubChem BioAssay (NCI).
